Activity calls are given as the source filed them. Where a call stands in place of a potency, no number is given. Calls come from the whole dose curve; as a rule, active = well fitted curve in the direction sought with a large enough effect; inconclusive = small, poorly fitted or top-dose-only effect, or effect the other way, or another doubt; inactive = no such curve, though single readings can be large or run the other way.

The test in a line: qHTS of Nrf2 Activators: LOPAC Validation (AID 624149). The conditions noted are these: Nrf2/ARE reporter cell assay; series mostly up to 46.1 µM. From the text: Many diseases have some form of oxidative stress injury and ties to inflammation, causing a host of problems for the patient. The antioxidant response element (ARE) plays an important role in alleviating the harmful effects of oxidative stress. The antioxidant response element (ARE) is a transcriptional regulatory element involved in the activation of genes coding for a number of antioxidant proteins and detoxifying enzymes. These enzymes work in concert to protect tissues from oxidative insults and chemical toxicities in human hepatocytes and immune cells. The protective effects of ARE activation are primarily triggered through Nrf2 (NF-E2-related factor) binding to and activating AREs. It is known that Nrf2 controls the production of over 250 antioxidant and detoxification proteins (Hu et al., 2006), thereby protecting tissues by increasing cellular antioxidant content and suppressing inflammatory signaling pathways. The transcription factor Nrf2 is a central link between oxidative chemicals, such as phenolic antioxidants and electrophilic compounds, and the activation of ARE. Nrf2 levels are constitutively low as a consequence of its interaction with Keap1, which targets its degradation (Zipper and Mulcahy, 2002). Electrophiles react with key cysteine residues in Keap1, releasing Nrf2 and allowing its translocation to the nucleus. Once within the nucleus, Nrf2 complexes with coactivators such as p300, and binds to the AREs to induce gene transcription of cytoprotective enzymes, resulting in the prevention of toxicity. Activation of Nrf2 protects tissues by increasing cellular antioxidant content and suppressing inflammatory signaling pathways. Identifying novel and potent Nrf2 activators by using the AREc32 cell line to detect ARE activation by small molecules will lead to the identification and development of probes to study protective pathways in multiple tissues. These specific probes are essential to study the ARE pathway, and eventually to determine whether this pathway does activate genes that could protect against a host of diseases, including cardiovascular diseases, obesity, diabetes, Alzheimer's, and Parkinson's disease.
This project's aim is to identify novel and potent Nrf2 activators by using the AREc32 cell line to detect ARE activation by small molecules, which will lead to the identification and development of probes to study the ARE pathway.
NIH Chemical Genomics Center [NCGC]
NIH Molecular Libraries Probe Centers Network [MLPCN]
Assay Submitter (PI): Curtis Klaassen, University of Kansas Medical Center
5 uL of 1000 cells/well of AREc32_Fluc cells are seeded into 1536-well plate in OPTI-MEM medium with 5% FBS. The plates are incubated overnight at 37 deg C with 5% CO2. Then through pin tool transfer, 23 nL of compounds are added to each well before a 24 hr incubation at 37 deg C with 5% CO2. After the addition of 2.5 uL of Steady-Glo. the plates are kept at RT for 30 min, before they are read on the ViewLux
Take `CCCc1c(-c2ccc(O)cc2)nn(-c2ccc(O)cc2)c1-c1ccc(O)cc1`: the Potency entry was “inactive”.
On to `CC[n+]1c(/C=C/C=C2/N(C)c3ccccc3C2(C)C)sc2ccccc21`, for which the Potency result was “inactive”.
With `C=C1C(=O)O[C@@H]2[C@H]3O[C@]3(C)CCC=C(C)CC[C@@H]12`, the Potency result was “inactive”.
With `COc1cc(CNC(=O)CCCCCCC(C)C)ccc1O`, the Potency result is “inactive”.
In the case of `CC1CNCCN1S(=O)(=O)c1cccc2cnccc12` (stereo not given), the Potency result is “inactive”.
Take `CC(=O)NNC(=O)N1Cc2ccccc2Oc2ccc(Cl)cc21`: the Potency entry was “inactive”.
`COc1ccc2c(c1)c(CC(=O)O)c(C)n2C(=O)c1ccccc1`: the Potency entry is “inactive”.
As to `NC(C(=O)N[C@@H]1C(=O)N2C(C(=O)O)=C(Cl)CS[C@H]12)c1ccccc1` (stereo not given in full), the Potency entry is “inactive”.
With `NCC(O)c1ccc(O)c(O)c1` (stereo not given), the Potency entry was “inactive”.
Take `O=C(O)/C(=C/c1c(C(=O)O)[nH]c2cc(Cl)cc(Cl)c12)c1ccccc1`: the Potency entry was “inactive”.
With `Cc1cccc(C2CN(C)CCc3c2cc(O)c(O)c3Cl)c1` (stereo not given), the Potency result was “inactive”.
Regarding `O=c1cc(O)cc(/C=C/c2ccc(O)c(O)c2)o1`, the Potency entry was “inactive”.
The value for `NCC(O)(CS(=O)(=O)O)c1ccc(Cl)cc1` (stereo not given) was “inactive”.
With `N=C(N)SCCN`, the Potency result is “inactive”.
The value for `COc1ccc2c(c1)CCC1C2CC[C@@]2(C)C1CC[C@@H]2NCCCCCCN1C(=O)C=CC1=O` (stereo not given in full) was “inactive”; that for `c1ccc(CN2CCC3(CCCc4ccccc43)CC2)cc1` was “inactive”.
On to `C[C@H](O)C(=O)C1=Nc2c(nc(N)[nH]c2=O)NC1`, for which the Potency result is “inactive”.
As for `CC(=O)N[C@@H](Cc1c[nH]c2ccccc12)C(=O)OCc1cc(C(F)(F)F)cc(C(F)(F)F)c1`, the Potency result is “inactive”.
Regarding `NC1CCN(O)C1=O` (stereo not given), the Potency result was “inactive”.
For the compound `O=C(O)C1=CCNCC1`, the Potency entry is “inactive”.
For the compound `O=C(O)C1=CCCN(CCON=C(c2ccccc2)c2ccccc2)C1`, the Potency result is “inactive”.
With `NC(N)=N[C@@H](CCC(=O)O)C(=O)O`, the Potency entry is “inactive”.
The value for `NC(=O)CC[C@H](N)C(=O)O` was “inactive”; that for `Nc1nc2[nH]c(=O)cnc2c(=O)[nH]1` was “inactive”; that for `O[Si](CCCN1CCCCC1)(c1ccc(F)cc1)C1CCCCC1` (stereo not given) was “inactive”.
In the case of `CCCCOC(=O)NS(=O)(=O)c1sc(CC(C)C)cc1-c1ccc(Cn2c(CC)nc3c(C)cc(C)nc32)cc1`, the Potency entry is “inactive”.
For the compound `CCCCC[C@H](CC(=O)NO)C(=O)N[C@H](C(=O)N1CCC[C@H]1CO)C(C)C`, the Potency result was “inactive”.
Consider `C[C@@H](NCCc1ccc(O)cc1)[C@@H](O)c1ccc(O)cc1`, for which the Potency entry was “inactive”.
Turning to `CCCn1c(=O)c2[nH]c(-c3ccc(S(=O)(=O)O)cc3)nc2n(CCC)c1=O`, the Potency entry was “inactive”.
The value for `CN1CC(O)C(O)C(O)C1CO` (stereo not given) was “inactive”; that for `C=C(C)C1CC=C(C(=O)O)CC1` (stereo not given) was “inactive”; that for `N#CC(=C(\N)Sc1ccccc1N)/C(C#N)=C(/N)Sc1ccccc1N` was “inactive”.
The value for `NC1C=CC=C(C(=O)O)C1` (stereo not given) was “inactive”.
Consider `CC(N)(Cc1ccc(O)cc1)C(=O)O` (stereo not given), for which the Potency entry was “inactive”.
The value for `NOCC(=O)O` was “inactive”; that for `N[C@H](C(=O)O)[C@H](Cc1ccccc1)C(=O)O` was “inactive”.
For `CO/N=C(\C(=O)N[C@@H]1C(=O)N2C(C(=O)O)=C(CSc3nc(=O)c(O)nn3C)CSC12)c1csc(N)n1` (stereo not given in full), the Potency entry is “inactive”.
For `Nc1ncnc2c1ncn2C1CCCC1`, the Potency entry is “inactive”.
Regarding `COc1cc2c(CCNC(C)=O)c[nH]c2cc1O`, the Potency result was “inactive”.
For the compound `NC(N)=NC(N)=Nc1ccccc1`, the Potency entry was “inactive”.

Source of the values: PubChem BioAssay (NCATS).
